# Sampled rows, rich in hits. Any-hit rate of the full collection: about 2.2%.
# Calb FLC = C. albicans growth inhibition with fluconazole, primary screen, CaCi-2 strain, Alamar Blue fluorescence. C. albicans CaCi-2 (fluconazole-resistant clinical isolate) + fluconazole, 48 h. growth inhibition, % (no concentration beside the values). hit rate 0.57% among 300,000;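 active means growth inhibition above about 58% in most replicates, limit read from the data, passing the limit was not always enough; inconclusive means exactly half the replicates above a set limit; inactive means most replicates below a set limit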;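 further: all wells also contain fluconazole at 8 µg/ml as a sub-toxic cotreatment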
# CSC inhib = cancer stem cell viability inhibitors, primary screen, luminescence; cancer stem cell-like cells viability; inhibition, % at 7.5 µM; hit rate 1.1% among 300,000; in the data active means inhibition above about 75%; inconclusive means no clear call, values can overlap the other calls; tested in HMLE shEcad cells
# PfHsp90 set2 = growth inhibition of PfHsp90-expressing yeast, primary screen, antimalarial PfHsp90 inhibitor project, S. cerevisiae, BacTiter-Glo luminescence, single point, set 2; hit rate 0.32% among 310,000; BacTiter-Glo ATP, 48 h; yeast lacking PDR1 and PDR3 efflux regulators; inhibition, % at 9.4 µM; AID 504621, 2011;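 active means every replicate shows inhibition above about 80%, whatever the replicate mean, limit read from the data; inconclusive means mean inhibition reaches the set limit but some replicate falls short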
# Beta apoptosis = inhibitors of cytokine-induced beta cell apoptosis, primary screen, luminescence; INS-1E cytokine-induced death, ATP luminescence, 48 h; percent of positive-control rescue, neutral wells zero; protection from apoptosis, % (concentration not given with the values); hit rate 0.8% among 300,000; AID 435005, 2010;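 active means Every replicate reaches about 75%, or at least half do and their mean reaches it too, limit read from the data; inconclusive means At least half of replicates reach the limit but their mean does not; inactive means Under half of replicates reach the limit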;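 further: higher means more ATP so stronger rescue from cytokine killing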
# Shn3 inh set2 = reduction of Shn3 3'UTR firefly luciferase signal, primary screen, Schnurri-3 inhibitor project, cell-based, Clone20 osteoblasts, set 2; Clone20 osteoblast Shn3 3'UTR firefly luciferase, 24 h; inhibition, % at 12.5 µM; hit rate 0.52% among 360,000; AID 588674, 2011;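 active means mean inhibition of at least 75% with every replicate also reaching 75%; inconclusive means mean inhibition at least 75% but some replicate below; inactive means mean inhibition below 75%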
# Numbers stand for hits; - = inactive; ? = inconclusive; . = no result shown.
SMILES,Calb FLC,CSC inhib,PfHsp90 set2,Beta apoptosis,Shn3 inh set2
CC1CCCC(NC(=S)Nc2cccc(S(=O)(=O)N(C)C)c2)C1C (configuration not stated),-,.,-,.,-
Cn1c(O)c(/C=N/Nc2ccccc2)c(=O)n(C)c1=O,?,88.6,-,-,-
CC(=O)Nc1ccc(NC2=C/C(=N/S(=O)(=O)c3cccs3)c3ccccc3C2=O)cc1,?,-,-,101,96
O=C(N[C@@H]1C/C=C\C[C@@H](CC(=O)N(CCO)Cc2ccccc2)C(=O)NC[C@H](c2ccccc2)OC1=O)OCC1c2ccccc2-c2ccccc21,.,.,-,-,88
CCCCNC(=O)COC(=O)c1c2c(nc3ccccc13)/C(=C\c1cccs1)CC2,.,.,-,.,-
C=CCc1cccc(/C=N/NC(=O)CNc2ccccc2OC)c1O,93,-,-,-,-
COc1cccc(NC(=O)[C@H](C)NC(=O)C2CCN(S(=O)(=O)c3ccc(C)cc3)CC2)c1,-,-,-,-,-
CCC(c1nnnn1Cc1ccco1)N1CCN(c2cc(Cl)ccc2C)CC1 (configuration not stated),-,94,-,-,-
CC1CC(C)CN(c2ncc3c(n2)CC(c2ccc(Cl)cc2)CC3=O)C1 (configuration not stated),-,-,-,-,-
Cc1cccc(Nc2nc(N)c([N+](=O)[O-])c(N3CCN(C)CC3)n2)c1,-,-,-,-,-
C[N+]1(CC(=O)OC2CCCCCCCCCCC2)CCCC1,99,-,-,-,-
Cc1cccc(C)c1NC1=NC(=S)N(c2ccccc2)C12CCOC(C)(C)C2 (configuration not stated),-,-,-,-,-
N#C/C(=C\c1cccc(Oc2ccccc2)c1)C(=O)N1CCOCC1,-,-,100,-,-
COc1cc(OC)cc(-c2oc(=O)c3cc(OC)c(OC)cc3c2/C=C/c2ccc(F)cc2)c1,.,-,.,-,-
COc1ccc(S(=O)(=O)NC(C(=O)OCC(=O)Nc2ccc(N3CCOCC3)cc2)C(C)C)cc1 (configuration not stated),.,.,-,.,-
COCC(=O)N(Cc1cc2cccc(C)c2[nH]c1=O)c1ccccc1,-,-,-,-,-
Cc1ccc(C(=O)O)cc1NC(=O)CSc1ncnc2sc3c(c12)CCC3,-,-,-,-,-
Cc1ccc(NC(=O)c2nc(S(=O)(=O)Cc3ccccc3)ncc2Cl)cc1,-,104,104,109,95
COc1ccc(OC)c(Cc2nnc(CCC(=O)NC3C4CC5CC(C4)CC3C5)o2)c1 (configuration not stated),-,-,-,-,-
OC(c1ccc(F)cc1)c1nc(-c2cnc3ccccc3c2)cs1 (configuration not stated),.,.,.,.,-
O=C(Cc1ccc(Cl)cc1)NCCc1c[nH]c2ccccc12,-,-,-,-,-
CC(CCc1ccccc1)NC(=O)/C=C/c1ccc(F)cc1 (configuration not stated),-,-,.,-,.
CSCCNC(=O)C1(C)CCN1C(=O)CCc1ccccc1 (configuration not stated),.,.,.,.,-
NC(=O)c1ccc(NC(=O)COC(=O)c2c3c(nc4ccccc24)/C(=C\c2cccs2)CCC3)cc1,-,115.2,.,-,-
Cc1cccn2c(Nc3ccccc3)c(-c3ccccn3)nc12,-,-,-,78,-
SMILES,Calb FLC,CSC inhib,PfHsp90 set2,Beta apoptosis,Shn3 inh set2
COc1cc(OC)c(OC)cc1CNc1cc(C)ccc1OC,-,-,-,-,89
O=C(Nc1cccc(F)c1)c1c(O)c2ccccc2[nH]c1=O,-,-,-,-,-
O=C(Nc1cccnc1)c1ccc([N+](=O)[O-])s1,.,-,-,78,-
OC[C@@H]1CN(CCN2CCOCC2)C[C@H](n2cnc3c(Nc4ccccc4)ncnc32)O1,.,.,.,.,-
N/C(Cc1ccc(Cl)cc1)=N\OC(=O)c1cccc2ccccc12,?,-,128,-,-
O=C1C=CC(=O)N1Cc1ccccc1,.,-,110,-,-
CCCN(CC(=O)NC(=O)NCc1ccccc1)CC(=O)Nc1ccc(F)c(F)c1F,.,.,.,.,-
Cc1cc(OC(=O)c2c(F)cc(F)cc2F)nc(C)n1,-,-,-,-,-
COc1ccc(C(=O)N/N=C(\C)c2ccccn2)cc1OC,-,91,-,98,91
CCCOc1ccc(/C(O)=C2/C(=O)C(=O)N(CCOC)C2c2cccnc2)cc1 (configuration not stated),-,-,.,-,.
C/C(=N\NC(=O)c1ccc(NS(=O)(=O)c2cccs2)cc1)c1ccncc1,-,-,-,-,-
O=C(Nc1nc2ccc(F)cc2s1)C1CCN(S(=O)(=O)c2cc([N+](=O)[O-])ccc2Cl)CC1,-,-,-,110.7,-
Nc1ccc(Br)cc1-c1nc2ccccc2[nH]c1=O,-,.,-,102,-
CCOc1cc(CNc2ccc3c(c2)OCCO3)cc(Br)c1OC,-,78,-,-,-
Cc1ccc(S(=O)(=O)NCCC2=CCCCC2)cc1C(N)=O,-,-,-,-,-
CCCCCCSc1cc(-c2nc3ccc(C)cn3c2NCCCC)ccc1OC,.,97,-,84,-
COc1cc(CN2CCc3ccccc3C2)cc([N+](=O)[O-])c1O,-,-,-,-,-
CCCCn1c(N)c(N(CC(C)C)C(=O)COc2cc(C)ccc2Cl)c(=O)[nH]c1=O,.,.,-,.,-
C/C(N=Nc1nc2ccccc2s1)=N\Nc1ccccc1O,-,85,-,-,.
O=C(OCCN1C(=O)c2cccc3c(N4CCOCC4)ccc(c23)C1=O)c1ccccc1Cl,-,-,-,-,86
O=S1(=O)C[C@H](N2CC[C@@H](O)C2)[C@@H](COCc2ccccc2)N1,.,.,.,.,-
Cn1nc(C2CC2)cc1NC(=O)C1(C)CCN1C(=O)Cc1ccc(-c2ccccc2)cc1 (configuration not stated),.,.,.,.,-
CCOc1ccc2nc(NC(=O)c3ccoc3C)sc2c1,-,-,79,-,-
O=C(CSc1nnc(-c2ccc(Cl)cc2Cl)n1C1CCCCC1)N1CCCC1,-,-,-,-,92
N#CC1=C(N)N2C(=C(C#N)C1c1ccccc1)Sc1ccccc12 (configuration not stated),-,-,.,-,.
SMILES,Calb FLC,CSC inhib,PfHsp90 set2,Beta apoptosis,Shn3 inh set2
C/C(=N\NC(=O)C(c1ccccc1)c1ccccc1)c1ccccn1,-,-,-,88,88
C[C@H]1O[C@@H](O[C@H]2[C@@H](O)C[C@H](O[C@H]3[C@@H](O)C[C@H](O[C@H]4CC[C@@]5(C)[C@H](CC[C@@H]6[C@@H]5C[C@@H](O)[C@]5(C)[C@@H](C7=CC(=O)OC7)CC[C@]65O)C4)O[C@@H]3C)O[C@@H]2C)C[C@H](O)[C@@H]1O,-,100,-,-,-
C[C@H](CO)N1C[C@H](C)[C@@H](CN(C)S(=O)(=O)c2cccs2)Oc2ccc(NS(=O)(=O)c3ccc(F)cc3)cc2C1=O,.,.,-,-,-
COCCCN1C(=O)C(=O)/C(=C(/O)c2ccc(OCC(C)C)cc2C)C1c1cccnc1 (configuration not stated),106,-,-,-,-
Cn1cccc1C(=O)NC(=O)COC(=O)c1ccc(S(C)(=O)=O)c([N+](=O)[O-])c1,.,-,-,-,98
Cn1c(=O)cc(OCCCC(=O)Nc2cccnc2)c2ccccc21,110.9,-,-,-,-
COc1ccc(C(=O)/C(=C\c2ccco2)N2C=CC=CC2=C(C#N)C#N)cc1,-,-,-,94.0,97.1
Cc1ccc(S(=O)(=O)NC(=O)c2ccc(-c3ccc(-c4ccccc4)cc3)o2)c(C)c1,-,82,.,-,.
COCCNc1ncnc2c1ncn2[C@H]1CN(Cc2ccco2)C[C@@H](CO)O1,.,.,.,.,-
Cc1cccc(CS(=O)(=O)c2ncc(Cl)c(C(=O)Nc3c(C)cccc3C)n2)c1,-,.,-,.,-

# Source: PubChem (Broad Institute)
